{
  "source": "PubChem BioAssay AID651642",
  "about": "(Sanford-Burnham Center for Chemical Genomics, 2012)",
  "note": "The source made the active and inactive calls.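 Rule for the calls: active = average half-effect concentration of 10 µM or less in every one of the four cell panels; inactive = the rest.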",
  "data": [
    {"system": "HL-1", "test": "protection of cardiomyocytes from stress damage, SAR follow-up, cell-based, panel, H9c2 and HL-1, H2O2, 2-deoxyglucose, ATP luminescence (AID 651642)", "details": "H9c2/HL-1 cardiomyocyte 2-deoxyglucose damage, mean of runs, with 2-deoxyglucose", "values": [
      {"smiles": "COc1cc(-c2cc(C(=O)NCC(=O)Nc3ccc(C(C)=O)cc3)c3cc(C)ccc3n2)cc(OC)c1OC", "outcome": "active"},
      {"smiles": "COc1cc(-c2cc(C(=O)NCC(=O)O)c3ccccc3n2)cc(OC)c1OC", "outcome": "inactive"},
      {"smiles": "COc1ccc2c(c1OC)C(=O)N1c3ccccc3C(=O)N(Cc3ccc(F)cc3)C21", "note": "(centres undefined)", "outcome": "inactive"},
      {"smiles": "COc1ccc2nc(-c3cc(OC)c(OC)c(OC)c3)cc(C(=O)NCC(=O)Nc3cccc(C(C)=O)c3)c2c1", "outcome": "active"},
      {"smiles": "COc1cc(-c2cc(C(=O)Nc3cccc(C(C)=O)c3)c3ccc(Cl)cc3n2)cc(OC)c1OC", "outcome": "inactive"},
      {"smiles": "COc1ccc2c(c1OC)C(=O)N1c3ccccc3C(=O)N(Cc3ccccc3F)C21", "note": "(centres undefined)", "outcome": "active"},
      {"smiles": "COc1cc(-c2cc(C(=O)NCC(=O)Nc3cccc(C(C)=O)c3)c3cccc(Cl)c3n2)cc(OC)c1OC", "outcome": "active"},
      {"smiles": "COc1ccc2c(c1OC)C(=O)N1c3ccccc3C(=O)N(Cc3ccccn3)C21", "note": "(centres undefined)", "outcome": "inactive"},
      {"smiles": "CCOC(=O)c1cccc(NC(=O)c2cc(-c3cc(OC)c(OC)c(OC)c3)nc3ccc(C)cc23)c1", "outcome": "inactive"},
      {"smiles": "COc1cc(-c2cc(C(=O)Nc3cccc(C(=O)N4CCOCC4)c3)c3ccccc3n2)cc(OC)c1OC", "outcome": "inactive"},
      {"smiles": "COc1ccc2c(c1OC)C(=O)N1c3ccccc3C(=O)N(Cc3ccc(C)cc3C)C21", "note": "(centres undefined)", "outcome": "inactive"},
      {"smiles": "COc1cc(-c2cc(C(=O)NCC(=O)Nc3ccc(C(C)=O)cc3)c3ccccc3n2)cc(OC)c1OC", "outcome": "inactive"},
      {"smiles": "COc1ccc2c(c1OC)C(=O)N1c3ccccc3C(=O)N(Cc3ccccc3Cl)C21", "note": "(centres undefined)", "outcome": "active"},
      {"smiles": "COc1ccc2c(c1OC)C(=O)N1c3ccccc3C(=O)N(Cc3ccc(C)cc3)C21", "note": "(centres undefined)", "outcome": "inactive"}
    ]}
  ]
}
